Experimental data published in PubChem BioAssay (NCATS).
Inconclusive results are not listed. Active and inactive are the calls of the source. Calls follow the shape of the dose curve; as a rule, active = well fitted curve in the direction sought with a large enough effect; inconclusive = small, poorly fitted or top-dose-only effect, or another doubt; inactive = no such curve, though single readings can be large; an effect the other way counts as inactive or inconclusive.

Tests used:
[1] = tested on: HACAT; test: qHTS assay to identify novel small-molecules to repurpose for Merkel cell carcinoma treatment (AID 1296009); conditions: MCC and control cell lines, CellTiter-Glo viability, 72 h; at 44.8 µM (top of the series) unless noted; also: nearly all actives have a fitted effect of over 60% in size
In short: (§1)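 CellTiter-Glo luminescence after 72 hr compound exposure at 37 degree celsius gave cell viability. Libraries NPC and MIPE were run as 8- and 11-point dose responses; RLUs normalized to DMSO (negative) and no-cell (cytotoxicity) controls.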

[2] = tested on: NIH3T3; test: as above; conditions: MCC and control cell lines, CellTiter-Glo viability, 72 h; at 44.8 µM (top of the series) unless noted
In short: as §1

[3] = tested on: C33A; test: Primary qHTS to identify gynecologic anti-cancer compounds using libraries of approved drugs and bioactive compounds (AID 1345084); conditions: Gynecologic cancer cell panel viability, ATPlite luminescence, 48 h; series mostly up to 57.5 µM; also: % is scaled to controls: 0 for no effect and ±100 for the full control effect; nearly all actives have a fitted effect of over 55% in size
In short: (§2)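 ATP-based viability (ATPlite), 1,000 cells/well, 16 h pre-incubation, 48 h compound at 37 C, 5% CO2, 15 min RT before read.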

[4] = tested on: CAOV3; test: as above; conditions: Gynecologic cancer cell panel viability, ATPlite luminescence, 48 h; series mostly up to 57.5 µM
In short: as §2

[5] = tested on: CASKI; test: as above; conditions: Gynecologic cancer cell panel viability, ATPlite luminescence, 48 h; series mostly up to 57.5 µM
In short: as §2

[6] = tested on: Es-2; test: as above; conditions: Gynecologic cancer cell panel viability, ATPlite luminescence, 48 h; series mostly up to 57.5 µM
In short: as §2

[7] = tested on: HeLa; test: as above; conditions: Gynecologic cancer cell panel viability, ATPlite luminescence, 48 h; series mostly up to 57.5 µM
In short: as §2

[8] = tested on: Hek293T; test: as above; conditions: Gynecologic cancer cell panel viability, ATPlite luminescence, 48 h, control line for the selectivity index; series mostly up to 57.5 µM
In short: as §2

[9] = tested on: JEG-3; test: as above; conditions: Gynecologic cancer cell panel viability, ATPlite luminescence, 48 h; series mostly up to 57.5 µM
In short: as §2

CC(=O)O[C@@H]1[C@H](O[C@@H]2O[C@H](CO)[C@@H](O)[C@H](O)[C@H]2O)[C@@H](O[C@@H]2O[C@@H](C)[C@H](O)[C@@H](O[C@@H]3O[C@H](CO)[C@@H](O)[C@H](O)[C@H]3O)[C@H]2O)[C@H](OC(=O)[C@]23CCC(C)(C)C[C@H]2C2=CCC4[C@@]5(C)C[C@H](O)[C@H](O[C@@H]6O[C@H](C(=O)O)[C@@H](O)[C@H](O)[C@H]6O)[C@@](C)(C(=O)O)C5CC[C@@]4(C)[C@]2(C)CC3)O[C@@H]1C (some centres undefined)
inactive: outcome [1] inactive [at 9.27 µM] | outcome [2] inactive [at 9.27 µM] | activity change, negative = cytotoxicity [3] 2.77% [at 6.55 µM] | activity change, negative = cytotoxicity [4] -7.98% [at 6.55 µM] | activity change, negative = cytotoxicity [5] -0.483% [at 6.55 µM] | activity change, negative = cytotoxicity [6] -0.374% [at 6.55 µM] | activity change, negative = cytotoxicity [7] 0.873% [at 6.55 µM] | activity change, negative = cytotoxicity [8] 0.423% [at 6.55 µM] | activity change, negative = cytotoxicity [9] 0.0867% [at 6.55 µM]

COc1ccc(OC2OC(CO[C@@H]3O[C@@H](C)[C@H](O)[C@@H](O)[C@H]3O)C(O)C(O)C2O)cc1OC (some centres undefined)
inactive: outcome [1] inactive [at 17.4 µM] | outcome [2] inactive [at 17.4 µM] | Potency [3] | Potency [4] | outcome [5] | Potency [6] | Potency [7] | Potency [8] | Potency [9]

Cc1ccc(Nc2nnc(-c3ccc([N+](=O)[O-])cc3)o2)cc1Cl
inactive: outcome [1] | outcome [2] | Potency [3] | Potency [4] | outcome [5] | Potency [6] | Potency [7] | Potency [8] | Potency [9]

CC(=O)/C=C/C1(O)C(C)(C)CC(O)CC1(C)O (centres undefined)
inactive: outcome [1] | outcome [2] | Potency [3] | Potency [4] | outcome [5] | Potency [6] | Potency [7] | Potency [8] | Potency [9]

O=C(O)CCc1ccc(NCc2cccc3c2CCCN3CCOc2ccccc2)cc1F
inactive: outcome [1] | outcome [2] | Potency [3] | Potency [4] | outcome [5] | Potency [6] | Potency [7] | Potency [8] | Potency [9]

COc1ccc(/C=C/C(=O)O[C@@H]2[C@@H](O[C@@H]3O[C@H](CO)[C@@H](O)[C@H](O)[C@H]3O)[C@@H](O)[C@H](O[C@H]3C4C=CO[C@@H](O[C@@H]5O[C@H](CO)[C@@H](O)[C@H](O)[C@H]5O)C4[C@@]4(CO)O[C@@H]34)O[C@H]2C)cc1 (some centres undefined)
inactive: outcome [1] inactive [at 9.27 µM] | outcome [2] inactive [at 9.27 µM] | activity change, negative = cytotoxicity [3] -3.09% [at 11.6 µM] | activity change, negative = cytotoxicity [4] -4.58% [at 11.6 µM] | activity change, negative = cytotoxicity [5] 6.26% [at 11.6 µM] | activity change, negative = cytotoxicity [6] 3.1% [at 11.6 µM] | activity change, negative = cytotoxicity [7] 5.69% [at 11.6 µM] | activity change, negative = cytotoxicity [8] 2.2% [at 11.6 µM] | activity change, negative = cytotoxicity [9] 7.02% [at 11.6 µM]

C=C(C)[C@@]1(O)C[C@@]2(C)C(=CC1=O)CC[C@@H](O)[C@@H]2C
inactive: outcome [1] | outcome [2] | Potency [3] | Potency [4] | outcome [5] | Potency [6] | Potency [7] | Potency [8] | Potency [9]

CC(C)=CCC/C(C)=C/CO[C@@H]1O[C@H](CO[C@@H]2OC[C@](O)(CO)[C@H]2O)[C@@H](O)[C@H](O)[C@H]1O
inactive: outcome [1] inactive [at 17.4 µM] | outcome [2] inactive [at 17.4 µM] | Potency [3] | Potency [4] | outcome [5] | Potency [6] | Potency [7] | Potency [8] | Potency [9]

COC(=O)C1(C)CCCC2(C)c3ccc(C(C)C)cc3C(O)C(O)C12 (centres undefined)
inactive: outcome [1] | outcome [2] | Potency [3] | Potency [4] | outcome [5] | Potency [6] | Potency [7] | Potency [8] | Potency [9]

C[C@@H]1C[C@@H](O)[C@@]2(CO)C(CO)=CCC[C@@H]2[C@@]12C[C@@H](c1ccoc1)OC2=O
inactive: outcome [1] | outcome [2] | Potency [3] | Potency [4] | outcome [5] | Potency [6] | Potency [7] | Potency [8] | Potency [9]

O=C(O)CC1CCC(c2ccc(NC(=O)c3nnc(Nc4ccc(F)c(F)c4)o3)cc2)CC1 (centres undefined)
inactive: outcome [1] | outcome [2] | Potency [3] | Potency [4] | outcome [5] | Potency [6] | Potency [7] | Potency [8] | Potency [9]

COc1cc2c(cc1O)CC(O)(CO)C(CO)C2c1ccc(OC2OC(CO)C(O)C(O)C2O)c(OC)c1 (centres undefined)
inactive: outcome [1] inactive [at 17.4 µM] | outcome [2] inactive [at 17.4 µM] | Potency [3] | Potency [4] | outcome [5] | Potency [6] | Potency [7] | Potency [8] | Potency [9]

O=C(c1ccc(Cl)c([N+](=O)[O-])c1)N1CCN(c2ccccc2F)CC1
inactive: outcome [1] | outcome [2] | Potency [3] | Potency [4] | outcome [5] | Potency [6] | Potency [7] | Potency [8] | Potency [9]

CC1CC2OCC3(O)CCC(O)C(C14CC(c1ccoc1)OC4=O)C23CO (centres undefined)
inactive: outcome [1] | outcome [2] | Potency [3] | Potency [4] | outcome [5] | Potency [6] | Potency [7] | Potency [8] | Potency [9]

C=C1CC[C@@]2(OC1)O[C@H]1CC3[C@@H]4CC=C5C[C@H](O[C@H]6OC[C@@H](O)C(O)[C@@H]6O[C@@H]6O[C@@H](C)[C@H](O)[C@@H](O[C@@H]7O[C@H](CO)[C@@H](O)[C@H](O)[C@H]7O)[C@H]6O)C[C@@H](O)[C@]5(C)C4CC[C@]3(C)[C@H]1[C@@H]2C (some centres undefined)
inactive: outcome [1] inactive [at 9.27 µM] | outcome [2] inactive [at 9.27 µM] | activity change, negative = cytotoxicity [3] 2.1% [at 11.6 µM] | activity change, negative = cytotoxicity [4] -11% [at 11.6 µM] | activity change, negative = cytotoxicity [5] -7.31% [at 11.6 µM] | activity change, negative = cytotoxicity [6] -3.81% [at 11.6 µM] | activity change, negative = cytotoxicity [7] 12.1% [at 11.6 µM] | activity change, negative = cytotoxicity [8] 9.36% [at 11.6 µM] | activity change, negative = cytotoxicity [9] -8.07% [at 11.6 µM]

CC(C)(O)c1ccc2c(c1)C(=O)C[C@H]1[C@](C)(C(=O)O)CCC[C@]21C
inactive: outcome [1] | outcome [2] | Potency [3] | Potency [4] | outcome [5] | Potency [6] | Potency [7] | Potency [8] | Potency [9]
